# Results: ChEMBL document CHEMBL1961873, “Compounds: GSK PKIS; Assays: Nanosyn kinase panel” (2012)
# Biological target: Serine/threonine-protein kinase 10 (Homo sapiens) (UniProt O94804);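 also: reported value is the mean percent inhibition of LOK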
# Details: at 1 µM
# Sequence of Serine/threonine-protein kinase 10 (Homo sapiens) (O94804 whole entry, looked up): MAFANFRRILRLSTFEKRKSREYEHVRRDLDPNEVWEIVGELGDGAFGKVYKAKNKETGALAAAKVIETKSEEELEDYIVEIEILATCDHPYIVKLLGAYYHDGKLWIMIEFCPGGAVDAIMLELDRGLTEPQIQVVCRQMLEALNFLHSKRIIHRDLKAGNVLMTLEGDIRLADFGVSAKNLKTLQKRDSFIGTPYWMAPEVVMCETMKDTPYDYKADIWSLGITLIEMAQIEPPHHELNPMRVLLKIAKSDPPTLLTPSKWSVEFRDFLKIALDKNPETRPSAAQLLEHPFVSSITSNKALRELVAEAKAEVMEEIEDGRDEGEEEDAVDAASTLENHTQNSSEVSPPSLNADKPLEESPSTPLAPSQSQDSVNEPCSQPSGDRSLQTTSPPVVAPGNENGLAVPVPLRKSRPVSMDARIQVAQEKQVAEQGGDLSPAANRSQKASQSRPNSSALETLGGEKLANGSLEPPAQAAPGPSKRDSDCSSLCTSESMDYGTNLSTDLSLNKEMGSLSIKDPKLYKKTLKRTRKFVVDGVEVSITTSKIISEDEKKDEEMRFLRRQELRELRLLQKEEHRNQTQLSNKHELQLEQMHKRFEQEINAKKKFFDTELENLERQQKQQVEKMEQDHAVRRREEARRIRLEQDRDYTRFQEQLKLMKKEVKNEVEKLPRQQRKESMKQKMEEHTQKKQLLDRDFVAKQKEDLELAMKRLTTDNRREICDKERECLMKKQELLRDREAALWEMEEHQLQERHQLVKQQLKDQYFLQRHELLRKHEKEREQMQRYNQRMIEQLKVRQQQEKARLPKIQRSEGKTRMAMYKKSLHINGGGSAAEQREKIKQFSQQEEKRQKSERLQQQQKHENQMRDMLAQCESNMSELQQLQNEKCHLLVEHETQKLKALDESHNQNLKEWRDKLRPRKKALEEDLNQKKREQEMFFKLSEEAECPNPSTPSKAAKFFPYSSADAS
row,SMILES,inhibition
1,c1ccc(COc2ccc(Nc3ncnc4ccc(-c5ccco5)cc34)cc2)cc1,5.39%
2,COc1ccc2[nH]c3c4[nH]c5ccc(OC)cc5c4c4c(c3c2c1)C(=O)NC4=O,40.2%
3,CC1=C(C(=O)Nc2cc(Cl)c3[nH]ncc3c2)C(c2ccc(C(F)(F)F)cc2)CC(=O)N1 (stereo unspecified),7.45%
4,Cc1cccc(Nc2ncc(-c3ccccc3)o2)c1,7.96%
5,Clc1ccc(-c2nn3ncccc3c2-c2ccnc(Nc3ccccc3)n2)cc1,40.8%
6,Cc1ccc(O)cc1Nc1ccnc2cc(-c3ccccn3)ccc12,47.6%
7,FC(F)(F)c1cccc(-c2nn3ncccc3c2-c2ccnc(Nc3ccc4c(c3)OCCO4)n2)c1,19.8%
8,Nc1nc(-c2cccc(Cl)c2)c(-c2ccc3ncccc3n2)s1,14.4%
9,COc1ccc2c(-c3ccnc(Nc4cccc(OC(F)(F)F)c4)n3)cnn2n1,10.6%
10,CCN(CC)S(=O)(=O)c1ccc(OC)c(Nc2ncc(-c3ccccc3)o2)c1,8.37%
11,COc1ccc(-c2oc3ncnc(N)c3c2-c2ccc(NC(=O)Nc3cc(C(F)(F)F)ccc3F)cc2)cc1,91.3%
12,CS(=O)(=O)CCNCc1ccc(-c2ccc3ncnc(Nc4ccc(OCc5ccccc5)c(C(F)(F)F)c4)c3c2)o1,8.24%
13,NS(=O)(=O)c1ccc(Nc2ncc(-c3ccccc3)o2)cc1,11.7%
14,CN1CCC(n2cnc(-c3ccc(F)cc3)c2-c2ccnc(Nc3ccccc3)n2)CC1,8.59%
15,CCCN(CCS(C)(=O)=O)Cc1ccc(-c2ccc3ncnc(Nc4ccc(OCc5cccc(F)c5)c(Cl)c4)c3c2)o1,5.54%
16,CN(C)CCOc1ccc(-c2nc(-c3ccncc3)c(-c3ccc4c(c3)CC/C4=N\O)[nH]2)cc1,69.2%
17,CCn1c(-c2nonc2N)nc2c(C#CC(C)(C)O)ncc(OC3CCNCC3)c21,11.2%

row,SMILES,inhibition
1,COc1ccc(CNC(=O)c2ccc(-c3cc(-c4nnc(C)o4)ccc3C)cc2)cc1,20.7%
2,[O-][S+]1CCN(Cc2ccc(-c3ccc4ncnc(Nc5ccc(OCc6cccc(F)c6)c(Cl)c5)c4c3)o2)CC1,15.9%
3,Nc1ncc(-c2cccc(S(N)(=O)=O)c2)c2scc(-c3ccc(F)c(Cl)c3)c12,24.7%
4,Nc1nc(-c2ccc(F)cc2)c(-c2ccc3ncccc3n2)s1,10.1%
5,Cc1cccc2c1NC(=O)/C2=N\Nc1ccc(S(N)(=O)=O)cc1,4.33%
6,N#Cc1c(NC(=O)CN2CCOCC2)sc2c1CCCC2,6.99%
7,CNC(=O)c1cncc(/C=C/c2ccccc2Cl)c1,8.22%
8,c1ccc(-c2nc3n(c2-c2ccc4c(c2)OCO4)CCC3)nc1,3.42%
9,CCCN1CCC(c2ccc(Nc3nc(Nc4cc(F)ccc4C(N)=O)c4cc[nH]c4n3)c(OC)c2)CC1,29.2%
10,CNC(=O)c1cccc(C#Cc2cncnc2Nc2ccc(OCc3cccc(F)c3)c(Cl)c2)c1,4.51%
11,Fc1ccc(-c2cc(-c3c[nH]nc3-c3ccccn3)ccn2)cc1,11.2%
12,COc1ccc(-c2cc3c(N)ncnc3o2)cc1,0.33%
13,CC(C)(CO)CNC(=O)c1ccc2c(c1)/C(=N/Nc1ccc(S(N)(=O)=O)cc1)C(=O)N2,4.55%
14,COc1cccc(-c2c[nH]c3c(N/N=C/c4ccncc4)ncnc23)c1,35.4%
15,CCc1nn2ncccc2c1-c1ccnc(NC2CC2)n1,8.22%
16,NC(=O)c1sc(-n2cnc3ccc(C(F)(F)F)cc32)cc1OCc1ccccc1Br,26%

# Biological target: T1, Mitogen-activated protein kinase kinase kinase kinase 2 (Homo sapiens) (UniProt Q12851);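 also: values given as mean percent inhibition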
# T1 sequence (whole entry): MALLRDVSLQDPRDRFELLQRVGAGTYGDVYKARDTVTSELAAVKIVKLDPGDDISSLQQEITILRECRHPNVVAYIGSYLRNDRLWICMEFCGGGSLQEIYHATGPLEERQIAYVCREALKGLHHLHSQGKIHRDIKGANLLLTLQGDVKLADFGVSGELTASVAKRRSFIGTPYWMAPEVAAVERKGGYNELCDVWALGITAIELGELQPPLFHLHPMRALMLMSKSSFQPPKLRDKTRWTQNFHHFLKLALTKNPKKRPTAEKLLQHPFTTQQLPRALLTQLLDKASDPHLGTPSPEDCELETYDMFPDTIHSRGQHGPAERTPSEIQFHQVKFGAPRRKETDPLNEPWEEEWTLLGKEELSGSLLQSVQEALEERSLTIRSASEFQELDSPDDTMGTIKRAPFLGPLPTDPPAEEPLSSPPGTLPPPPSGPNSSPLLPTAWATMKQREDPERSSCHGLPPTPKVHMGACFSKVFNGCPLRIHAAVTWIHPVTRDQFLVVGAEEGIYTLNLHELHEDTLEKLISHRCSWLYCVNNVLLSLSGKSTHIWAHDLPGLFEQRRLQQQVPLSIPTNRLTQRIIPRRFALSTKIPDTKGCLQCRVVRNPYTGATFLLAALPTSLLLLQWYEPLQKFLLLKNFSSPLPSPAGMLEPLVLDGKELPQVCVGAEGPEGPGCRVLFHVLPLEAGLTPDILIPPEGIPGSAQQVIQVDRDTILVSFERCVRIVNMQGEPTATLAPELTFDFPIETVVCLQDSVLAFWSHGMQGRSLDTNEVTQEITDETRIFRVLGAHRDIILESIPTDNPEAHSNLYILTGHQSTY
# Details: at 0.1 µM
row,SMILES,inhibition
1,c1ccc(COc2ccc(Nc3ncnc4ccc(-c5ccco5)cc34)cc2)cc1,2.84%
2,COc1ccc2[nH]c3c4[nH]c5ccc(OC)cc5c4c4c(c3c2c1)C(=O)NC4=O,2.06%
3,CC1=C(C(=O)Nc2cc(Cl)c3[nH]ncc3c2)C(c2ccc(C(F)(F)F)cc2)CC(=O)N1 (stereo unspecified),2%
4,Cc1cccc(Nc2ncc(-c3ccccc3)o2)c1,1.52%
5,Clc1ccc(-c2nn3ncccc3c2-c2ccnc(Nc3ccccc3)n2)cc1,1.09%
6,Cc1ccc(O)cc1Nc1ccnc2cc(-c3ccccn3)ccc12,3.74%
7,FC(F)(F)c1cccc(-c2nn3ncccc3c2-c2ccnc(Nc3ccc4c(c3)OCCO4)n2)c1,1.35%
8,Nc1nc(-c2cccc(Cl)c2)c(-c2ccc3ncccc3n2)s1,1.48%
9,COc1ccc2c(-c3ccnc(Nc4cccc(OC(F)(F)F)c4)n3)cnn2n1,0.05%
10,CCN(CC)S(=O)(=O)c1ccc(OC)c(Nc2ncc(-c3ccccc3)o2)c1,1.18%
11,COc1ccc(-c2oc3ncnc(N)c3c2-c2ccc(NC(=O)Nc3cc(C(F)(F)F)ccc3F)cc2)cc1,8.42%
12,CS(=O)(=O)CCNCc1ccc(-c2ccc3ncnc(Nc4ccc(OCc5ccccc5)c(C(F)(F)F)c4)c3c2)o1,0.85%
13,NS(=O)(=O)c1ccc(Nc2ncc(-c3ccccc3)o2)cc1,1.1%
14,CN1CCC(n2cnc(-c3ccc(F)cc3)c2-c2ccnc(Nc3ccccc3)n2)CC1,1.51%
15,CCCN(CCS(C)(=O)=O)Cc1ccc(-c2ccc3ncnc(Nc4ccc(OCc5cccc(F)c5)c(Cl)c4)c3c2)o1,0.84%
16,CN(C)CCOc1ccc(-c2nc(-c3ccncc3)c(-c3ccc4c(c3)CC/C4=N\O)[nH]2)cc1,0.69%
17,CCn1c(-c2nonc2N)nc2c(C#CC(C)(C)O)ncc(OC3CCNCC3)c21,2.3%

row,SMILES,inhibition
1,COc1ccc(CNC(=O)c2ccc(-c3cc(-c4nnc(C)o4)ccc3C)cc2)cc1,4%
2,[O-][S+]1CCN(Cc2ccc(-c3ccc4ncnc(Nc5ccc(OCc6cccc(F)c6)c(Cl)c5)c4c3)o2)CC1,1.81%
3,Nc1ncc(-c2cccc(S(N)(=O)=O)c2)c2scc(-c3ccc(F)c(Cl)c3)c12,6.47%
4,Nc1nc(-c2ccc(F)cc2)c(-c2ccc3ncccc3n2)s1,2.4%
5,Cc1cccc2c1NC(=O)/C2=N\Nc1ccc(S(N)(=O)=O)cc1,0.93%
6,N#Cc1c(NC(=O)CN2CCOCC2)sc2c1CCCC2,1.71%
7,CNC(=O)c1cncc(/C=C/c2ccccc2Cl)c1,1.8%
8,c1ccc(-c2nc3n(c2-c2ccc4c(c2)OCO4)CCC3)nc1,2.19%
9,CCCN1CCC(c2ccc(Nc3nc(Nc4cc(F)ccc4C(N)=O)c4cc[nH]c4n3)c(OC)c2)CC1,10.2%
10,CNC(=O)c1cccc(C#Cc2cncnc2Nc2ccc(OCc3cccc(F)c3)c(Cl)c2)c1,-1.31%
11,Fc1ccc(-c2cc(-c3c[nH]nc3-c3ccccn3)ccn2)cc1,-0.05%
12,COc1ccc(-c2cc3c(N)ncnc3o2)cc1,2.31%
13,CC(C)(CO)CNC(=O)c1ccc2c(c1)/C(=N/Nc1ccc(S(N)(=O)=O)cc1)C(=O)N2,0.92%
14,COc1cccc(-c2c[nH]c3c(N/N=C/c4ccncc4)ncnc23)c1,3.34%
15,CCc1nn2ncccc2c1-c1ccnc(NC2CC2)n1,0.96%
16,NC(=O)c1sc(-n2cnc3ccc(C(F)(F)F)cc32)cc1OCc1ccccc1Br,0.79%
